From PubChem
Sampled rows, rich in hits. Any-hit rate of the full collection: about 1.7%.
N-glyco inh – blocks N-linked glycosylation in D54 reporter cells; reporter increase, % at 12.5 µM; AID 588692; D54 ERlucT glycosylation luciferase reporter, 24 h; percent of 100 nM tunicamycin response; hit rate 0.23% among 360,000;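 active means mean luciferase reporter signal, scaled so untreated is 0 and the glycosylation-blocking control 100, at or above a set limit in every replicate; inconclusive means mean reaches the limit but not every replicate does; inactive means mean below the limit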;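 further: luciferase carries N-glycosylation sites so blocking glycosylation raises the light; 0% = median of neutral control wells and 100% = median of 100 nM tunicamycin wells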
ARNT TACC3 PPI – disruptors of human ARNT/TACC3 interaction | Q9Y6A5 | AlphaScreen His-ARNT PAS-B/GST-TACC3 binding, luminescence; TACC3 fragment carries E629A point mutation | inhibition, % at 9.99 µM | hit rate 0.66% among 390,000;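 active means mean inhibition of replicates at least 50% and at least half of replicates each reaching 50%; inconclusive means half or more replicates reach 50% but mean below 50%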;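 further: 0% = complete ARNT plus TACC3 wells and 100% = ARNT alone without TACC3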
H9c2 protect – protects H9c2 cardiomyocytes from peroxide injury; protection from H2O2 cell death, % at 20 µM; H2O2 injury protection, ATPLite, 2 h; hit rate 0.63% among 360,000;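 active means compounds giving at least 50% protection of heart cells from peroxide-induced death in the single-dose screen, raw or plate-pattern-corrected value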;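 further: 0% = DMSO wells with peroxide and 100% = DMSO wells without peroxide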
aDG glyco act – alpha-DG glycosylation activation | Pro5-aDG cells, alpha-DG glycosylation AlphaScreen (IIH6); 0% Pro5, 100% B10-LARGE cell signal | activation, % at 10 µM | hit rate 0.22% among 360,000 | AID 624168;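 active means activation of at least 8% versus controls, or a plate z-score of at least 8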;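 further: Pro5 are CHO cells carrying HIG-tagged alpha-DG that lacks glycosylation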
Vif imaging – blocks HIV Vif function; HEK293T cells, Vif self-association by quenched fluorescence, imaging, 24 h; inhibition, % at 7.49 µM; hit rate 0.35% among 340,000; AID 602346; in the data active means inhibition above about 50%, passing the limit was not always enough; inconclusive means no clear call, values can overlap the other calls; inactive means below about 31%
* marks the source's active call; other numbers are inactive results; ? = inconclusive; nt = not tested or not shown.

SMILES	N-glyco inh	ARNT TACC3 PPI	H9c2 protect	aDG glyco act	Vif imaging
CCn1c(/C=C/c2ccc(F)cc2)nc2ccccc2c1=O	2.5	-6.4	15.9	0.0	59.6*
CCN1C(=O)CC(C(=O)NC)SC1=Nc1cc(Cl)c(O)c(Cl)c1 (stereo not given)	1.8	22.6*	3.1	-0.1	2.0
CN(C)CC#Cc1ccc([C@H]2[C@@H](CO)N3CCCCN(C(=O)C4CCCC4)C[C@H]23)cc1	nt	-3.9	nt	nt	nt
CCN(C(=O)CSc1nnc(NCc2ccccc2)s1)C1CCS(=O)(=O)C1 (stereo not given)	0.3	4.3	-3.5	-0.2	-16.9
COc1ccc(NC(=O)Nc2cccc3c2O[C@H](CN(C)S(C)(=O)=O)[C@H](C)CN([C@H](C)CO)C3=O)cc1	nt	-0.4	nt	nt	nt
COc1ccc(S(=O)(=O)N(C)C[C@H]2OCCCC[C@H](C)Oc3ccc(NC(=O)Nc4c(C)noc4C)cc3C(=O)N([C@@H](C)CO)C[C@H]2C)cc1	nt	-2.6	nt	nt	nt
CN(C)C(=O)C[C@@H]1C[C@H]2c3cc(NC(=O)Nc4ccccc4)ccc3O[C@H]2[C@H](CO)O1	nt	-2.6	nt	nt	nt
O=C(CSc1nc2ccccc2c(=O)[nH]1)N1CCCCCC1	-1.1	-4.4	50.7*	0.1	nt
O=C(N/N=C/c1nn(-c2ccccc2)cc1-c1ccccc1)c1ccncc1	6.5	-6.9	62.3*	0.3	3.7
C[C@@H]1CN([C@@H](C)CO)C(=O)c2cc(-c3ccc(C(=O)N(C)C)cc3)cnc2O[C@@H]1CN(C)C(=O)CN(C)C	nt	-4.8	nt	nt	nt
Cc1nn(-c2ccccc2)c2sc(C(=O)NC3CCCCC3)cc12	-3.2	2.1	4.7	0.3	15.6
O=C(Cc1ccccc1)N1C[C@H]2[C@@H](c3ccccc31)[C@@H](CO)N2C(=O)C1CCOCC1	nt	-2.1	nt	nt	nt
CCOC(=O)c1csc(-c2csc(CCNC(=O)c3ccccc3)n2)n1	-2.6	nt	12.9	0.0	50.8*
O=C(COc1ccc([N+](=O)[O-])cc1)NNC(=O)c1cccs1	0.5	-5.3	8.7	-0.2	52.6*
C[C@@H]1CCCCO[C@H](CN(C)C(=O)Nc2ccc(F)cc2)[C@@H](C)CN([C@@H](C)CO)C(=O)c2cc(NC(=O)Nc3ccccc3)ccc2O1	nt	0.8	nt	nt	nt
CCOC(=O)c1c(NC(=O)C(=O)N/N=C/c2ccc(O)c(OC)c2)sc2c1CCCCC2	3.4	-0.2	53.4*	-0.1	-1.4
C/C(=N\NC(=O)C1COc2ccccc2O1)c1ccc(C)o1 (stereo not given)	2.0	19.7	8.5	0.6	4.7
CN(CC(=O)Nc1ccc(F)cc1)C(=O)CSc1nncs1	1.6	-10.6	4.6	-0.2	16.3
CCNC(=O)C[C@@H]1CC[C@H]2[C@@H](COc3ccc(NC(=O)Nc4ccc(C)cc4)cc3C(=O)N2C)O1	nt	-1.5	nt	nt	nt
C[C@@H]1CN([C@H](C)CO)C(=O)CCCn2cc(nn2)CO[C@H]1CN(C)C(=O)c1ccccc1	3.6	6.9	-4.0	-0.1	69.7*
O=C(CSc1nnc2c(n1)[nH]c1ccccc12)Nc1ccc(S(=O)(=O)Nc2ncccn2)cc1	-0.4	49.2*	4.7	-0.5	4.5
CC(NC(=O)C(CC(=O)OC(C)(C)C)NC(=O)OC(C)(C)C)C(N)=O (stereo not given)	1.5	-3.8	-4.5	0.0	55.0*
COc1ccc(NC(=O)CN(C)C(=O)c2cc(-c3cccs3)nn2-c2ccccc2)cc1	-0.4	-11.5	30.8	0.0	-2.3
C[C@@H]1CN([C@@H](C)CO)C(=O)c2cc(NS(=O)(=O)c3cccs3)ccc2O[C@@H]1CN(C)Cc1ccc(C(F)(F)F)cc1	nt	-5.6	nt	nt	nt
COC(=O)C1=C(C)N(CCc2ccc(OC)cc2)C(=O)C1	-2.1	1.7	100.3*	-0.2	31.2
SMILES	N-glyco inh	ARNT TACC3 PPI	H9c2 protect	aDG glyco act	Vif imaging
CO[C@H]1CN(C)C(=O)c2ccc(NS(=O)(=O)CC(F)(F)F)cc2OC[C@H](C)N(Cc2cccnc2)C[C@@H]1C	nt	-9.9	nt	nt	nt
Cc1ccc(/C=N/c2sc3c(c2C#N)CCC3)s1	-3.0	7.4	-15.7	0.1	53.4*
COc1cc(C(c2c(C)[nH][nH]c2=O)c2c(C)[nH][nH]c2=O)cc([N+](=O)[O-])c1O	2.9	-16.9	-4.2	-0.1	-2.4
C/C(N)=C(/C#N)C(=O)CSc1nnc(Nc2ccccc2)s1	1.0	-3.4	56.8*	-0.4	1.3
CCOC(=O)C1CCN(c2cc3c(cc2NC(=O)c2ccccc2Br)n(C)c(=O)n3C)CC1	2.3	11.1	51.9*	-0.5	8.1
CCOC(=O)c1ccc(NC(=O)c2nc[nH]c2C(=O)NCCCNC(=O)c2[nH]cnc2C(=O)Nc2ccc(C(=O)OCC)cc2)cc1	0.5	-10.1	44.5	-0.2	-6.0
CCN(CC(=O)Nc1c(F)cccc1F)C(=O)CCc1nc2ccccc2c(=O)[nH]1	1.5	-4.1	64.5*	-0.1	nt
O=C(/C=C/Sc1ccccc1)c1ccccc1	33.3*	7.7	-26.5	-0.2	5.7
CCN1C(=O)CSC1=Nc1ccc(OC)cc1	2.2	-7.6	-2.7	0.0	-2.9
COc1ccccc1OCCSc1nc2ccccc2c(=O)[nH]1	4.0	-15.3	66.3*	-0.1	-6.4
Cc1cc(C)c(C)c(OC(=O)c2sc(Cl)nc2C)c1	38.3*	-7.6	-8.6	-0.3	2.1
Cc1ccc(-n2nc(C)c(NC(=O)CCl)c2C)cc1C	47.5*	-7.3	-9.9	1.3	-0.6
CC1(NC(=O)CCc2nc3ccccc3c(=O)[nH]2)CCS(=O)(=O)C1 (stereo not given)	1.5	1.1	50.8*	-0.1	5.8
Cc1ccc(C(=O)NNC(=O)c2cccc(Br)c2)cc1	1.1	-5.9	4.9	-0.1	4.9
CCOC(=O)C1=C(COC(=O)c2ccc([N+](=O)[O-])o2)NC(=O)NC1C (stereo not given)	7.6	27.7	60.7*	-0.2	9.8
CCOC(=O)c1ccc(NC(=O)c2nc[nH]c2C(=O)NCC(=O)OC(C)(C)C)cc1	-0.7	2.5	32.4	-0.1	-5.8
O=C(N/N=C/c1ccccn1)c1cc(-c2ccncc2)nc2ccccc12	41.3*	68.2*	76.7*	0.2	0.5
O=C(NC1CCCC1)[C@@H]1[C@@H](CO)[C@@H]2Cn3c(ccc(-c4cccnc4)c3=O)[C@H]1N2CCc1ccccc1	nt	-1.5	nt	nt	nt
CCCNC(=O)C[C@@H]1CC[C@@H]2[C@H](COC[C@@H](O)CN2C(=O)Nc2ccc3c(c2)OCO3)O1	nt	-37.6	nt	nt	nt
N#C/C=C/C(=C\Nc1ccc(Cl)cc1)S(=O)(=O)c1ccccc1	6.5	-16.2	-0.2	0.4	nt
COc1cc(/C=N/NC(=O)CCN2CCN(Cc3ccccc3)CC2)cc(OC)c1OC	4.7	-8.1	8.0	-0.1	-1.2
COc1cccc(CN(C)C[C@@H]2OCc3cnnn3CCCC(=O)N([C@@H](C)CO)C[C@@H]2C)c1	nt	-5.8	nt	nt	nt
COc1ccc(F)cc1C1=CC(=O)C[C@H](c2ccc3c(c2)OCO3)C1	30.3*	18.8	3.8	0.0	-1.3
COc1ccc(C(=O)N/C(=C\c2ccco2)C(=O)OCc2ccco2)cc1	-0.4	0.5	-2.2	0.0	-6.1
CCCCOc1cccc2c(=O)n(CC(=O)Nc3ccc4c(c3)OCCO4)ccc12	1.4	nt	-10.5	-0.3	73.3*
O=C(/C=C/c1cccs1)N1CCC2(CC1)Oc1ccc(Cl)cc1C(=O)C21CC(c2ccccc2)=NO1 (stereo not given)	-2.9	23.6*	-13.4	-0.1	3.1
C[C@@H]1CN([C@H](C)CO)C(=O)c2cc(NC(=O)Cn3cnnn3)ccc2O[C@H]1CN(C)Cc1ccncc1	nt	-5.5	nt	nt	nt
